Rows were chosen to be rich in hits. Some 4.7% of all compounds tested hit in one or more screens of this group.
TROY NFkB inh: inhibitors of TROY-dependent NF-kB signaling | Q293 LMP1-TROYcd NF-kB luciferase reporter, 4 h | 0.98% of 360,000 active | inhibition, % at 10 µM;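 active = compounds whose plate-normalised and pattern-corrected inhibition of the luciferase reporter signal at the single screening dose is 50% or more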
HSP90 refold inh: blocks HSP90-mediated luciferase refolding in reticulocyte lysate. inhibition, % at 5.6 µM. Rabbit reticulocyte lysate, luciferase refolding luminescence, 3 h. 0.91% of 290,000 active;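 active = inhibition above the screen-wide mean plus 3 SD, computed separately per campaign, cut at about 16% in these data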;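 note: 0% = DMSO wells and 100% = 60 µM geldanamycin wells; inhibitors lower the luminescence because luciferase stays unfolded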
HSF-1 act: increases HSF-1 driven luciferase reporter signal; NIH3T3-HGL HSF-1 luciferase reporter, MG132, 8 h; 100% = twice DMSO control signal; activation, % at 9 µM; 1.7% of 300,000 active; AID 504408;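 active = mean replicate activation of at least 50% with a set share of replicates each reaching 50%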;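 note: 0% = median of the neutral control wells and 100% = twice that signal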
LMP1 NFkB inh: inhibitors of Epstein-Barr LMP1-induced NF-kappaB reporter. inhibition, % at 12.5 µM. LMP1-induced NF-kappaB luciferase reporter cells, luminescence. 0.69% of 350,000 active. AID 504558; in the data active = inhibition above about 41%;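 note: 0% = neutral control wells and 100% = reference inhibitor control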
TWEAK-Fn14 inh: inhibitors of TWEAK-Fn14 interaction signaling; 2% of 360,000 active; TWEAK-stimulated Fn14 reporter cells, luciferase luminescence, 8 h; inhibition, % at 10 µM; in the data active = inhibition above about 50%
HSF1 inhib: HSF1 inhibition; AID 2098; activity change, negative = inhibition, % at 7.5 µM (by protocol); NIH3T3-HGL HSE-luciferase, MG132-induced, luminescence 8 h; active compounds read low; 0.77% of 300,000 active;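 active = more than half of replicate wells show activity change below -50%, luminescence cut by over half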;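 note: luciferase reports HSF-1 transcriptional activity via heat shock element; 0% = median of DMSO wells and -100% = zero luminescence signal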
* marks the source's active call; other numbers are inactive results; u = inconclusive; x = no result shown.

SMILES	TROY NFkB inh	HSP90 refold inh	HSF-1 act	LMP1 NFkB inh	TWEAK-Fn14 inh	HSF1 inhib
CC(C)[C@H]1C(=O)O[C@H](C(C)C)C(=O)N(C)[C@@H](C(C)C)C(=O)O[C@H](C(C)C)C(=O)N(C)[C@@H](C(C)C)C(=O)O[C@H](C(C)C)C(=O)N1C	56*	-3	-18	56*	56*	-15
COc1ccc(-c2cc(=Nc3ccccc3)c3cc(C)ccc3o2)cc1	12	0	66*	-25	31	18
Cc1ccnc(-n2c(C)cc(C=C3C(=O)N(C)C(=S)N(C)C3=O)c2C)c1	1	-2	41	-4	87*	11
O=[N+]([O-])/C=C/c1c(Cl)cccc1Cl	8	x	u	0	52*	u
COC(=O)C12OCC34C(CC5C(C)=C(O)C(=O)CC5(C)C3C(O)C1O)OC(=O)C(OC(=O)/C=C(\C)C(C)C)C24 (stereo not drawn)	85*	x	x	95*	95*	x
O=[N+]([O-])c1ccc(N2CCCC2)c2ccncc12	16	-9	-68	-5	0	-60*
CN1C(=O)C[N+]([O-])=C(c2ccccc2)c2cc(Cl)ccc21	-1	x	x	-2	8	x
Cc1cc(C)cc(N2C(=O)NC(=O)/C(=C\c3cccn3-c3ccccc3)C2=O)c1	49	-2	18	9	66*	2
Fc1ccc(CNCCc2ccccc2F)cc1	70*	0	2	-12	30	-13
C[C@H]1CN([C@@H](C)CO)C(=O)CCCn2nncc2CO[C@@H]1CN(C)C(=O)Oc1ccccc1	-16	x	x	7	16	x
CC(=O)OC(C)(C)/C=C/C(=O)C(C)(O)C1[C@H](O)C[C@@]2(C)C3CC=C4C(CC[C@@H](O)C4(C)C)[C@]3(CO)C(=O)C[C@]12C (stereo partly drawn)	61*	0	-61	30	31	-52*
COc1cc(O)cc2c1C(=O)OC(C)CCCC(=O)CCC/C=C\2 (stereo not drawn)	-7	-3	107*	3	-6	65
C=CCn1c(O)c(C(C)=NCc2ccco2)c(=O)[nH]c1=O	-8	2	13	0	13	9
Nc1c(C(=O)NCc2ccco2)c2nc3ccccc3nc2n1Cc1ccc(F)cc1	62*	7	39	-5	22	19
O=C1NC(=O)[C@]2(Cc3ccccc3N3CCN(c4ccccc4)CC32)C(=O)N1Cc1ccccc1 (stereo partly drawn)	24	-1	65*	-2	-9	22
CC(C)S(=O)(=O)N1Cc2ccccc2-n2nncc2C1	-16	x	x	3	-35	x
CCCc1nc2ccc(Br)cc2c(=O)n1-c1ccc([N+](=O)[O-])c(C(F)(F)F)c1	47	3	-37	44*	46	-17
CCCCn1c(N)c(C(=O)NCc2cccs2)c2nc3ccccc3nc21	68*	5	21	-8	35	17
CC(O)C1C=CC=CC(=O)OC2CC3OC4C5OC5(C)CCC4(COC(=O)C4OC4(C)C(O)CO1)C2(C)C31CO1 (stereo not drawn)	85*	x	91*	84*	99*	91*
Cc1ccc2nc(N3CCC(C(=O)N4CCC5(CC4)OCCO5)CC3)sc2c1	-8	1	33	7	13	7
C[C@@H]1C[C@@H]([C@H](O)CC2CC(=O)NC(=O)C2)C(=O)[C@@H](C)C1	53*	x	x	79*	80*	x
O=C(c1cc(C(=O)NCc2ccccc2)c(=O)n(Cc2ccccc2)c1)c1cc(Br)ccc1O	24	-6	19	4	51*	4
COc1ccc(C2=NCC(=S)Nc3ccc(Cl)cc32)cc1OC	-1	x	17	1	5	9
COc1ccc(C(=O)CC(c2ccc3c(c2)OCO3)c2c(O)c3ccccc3oc2=O)cc1OC (stereo not drawn)	-22	x	x	2	-21	x
Cc1ncoc1C(=O)NCC1=C(c2ccc(S(C)(=O)=O)cc2)C[C@@H]2CC[C@H]1N2Cc1ccco1	6	x	x	1	7	x
SMILES	TROY NFkB inh	HSP90 refold inh	HSF-1 act	LMP1 NFkB inh	TWEAK-Fn14 inh	HSF1 inhib
C[C@H]1CCCC(=O)CCC/C=C/c2cc(O)cc(O)c2C(=O)O1	15	7	24	16	42	5
CC(C)(C)n1nnnc1C(c1cccs1)N1CCC2(CC1)C(=O)NCN2c1ccccc1 (stereo not drawn)	20	x	x	x	-28	x
CCOc1cc2c(cc1OCC)-n1cccc1C(c1cccc(OCC)c1O)NC2 (stereo not drawn)	12	3	51*	2	2	29
COc1cc(/C=C/[N+](=O)[O-])ccc1O	3	4	274*	9	-6	234
CCc1nc2ccc(Br)cc2c(=O)n1-c1ccccc1C(F)(F)F	22	0	-1	-1	20	1
C[C@@H]1O[C@@H](O[C@H]2C[C@@H](O)[C@]3(CO)[C@H]4[C@H](O)C[C@]5(C)[C@@H](C6COC(=O)C6)CC[C@]5(O)[C@@H]4CC[C@]3(O)C2)[C@H](O)[C@H](O)[C@H]1O (stereo partly drawn)	46	3	-19	55*	71*	-1
O=C(Cc1ccccc1)Oc1ccccc1N1C(=O)CCC1=O	14	-1	-70	-2	-6	-62*
Oc1c(Cl)c(Cl)c(Cl)c(Cl)c1Cl	64*	x	-4	-8	5	-4
Cc1ccccc1-c1ccc2n1Cc1cnnn1-c1ccccc1-2	-6	x	x	4	13	x
O=C1NCN(c2ccccc2)C12CCN(C(CCc1ccccc1)c1nnnn1C1CCCCC1)CC2 (stereo not drawn)	20	x	x	x	29	x
C=CCN1CCc2cccc3c2[C@H]1Cc1ccc(O)c(O)c1-3	11	1	95*	-9	-35	87
C[C@@H]1CN([C@@H](C)CO)C(=O)CCCn2nncc2CO[C@H]1CN(C)C(=O)Oc1ccc2ccccc2c1	-6	x	x	1	2	x
Cc1ccc(N(C)C(=O)Oc2ccc(C(=O)c3ccc(Cl)cc3)cc2)cc1	x	1	13	7	68*	-4
CC(=NNC(=S)N1CC2CCC(CC2)C1)c1nccs1	-4	x	x	73*	17	x
CC1(C)CN=C(NCc2ccccc2)S1	-11	23*	-5	-3	16	2
O=C1C2CC(CN3CCCCC23)C2CCCCN12 (stereo not drawn)	-13	x	x	x	5	x
C[C@H]1COc2cc(N3CCN(C)CC3)ccc2S(=O)(=O)N1	-5	x	x	x	14	x

Bioassay records as filed in PubChem BioAssay.
